# Source: PubChem BioAssay AID1345082 (National Center for Advancing Translational Sciences (NCATS), 2018)
# Screen size: about 94,000 compounds; about 4,000 (4.3%) were called active. Entries that show only a call come without a potency. Not shown: some 29% with an inconclusive outcome. The sample holds actives, similar compounds and a random draw of the others, so the mix is not that of the screen. The call rests on the fitted dose curve; in most records, active means well fitted inhibition curve with a large enough effect; inconclusive means small, poorly fitted or top-dose-only effect; inactive means no such curve, though single readings can be large or run the other way.
# Experiment: Cytotoxic Profiling in NIH 3T3 Cell Line of Diverse Libraries Using Quantitative High-Throughput Screening; further: nearly all actives have a fitted effect of over 55% in size
# Conditions: NIH 3T3 viability, CellTiter-Glo ATP luminescence, 48-72 h; series mostly up to 96.7 µM
# Procedure, shortened: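 Cytotoxicity was measured by CellTiter-Glo ATP luminescence after 48 or 72 h compound exposure at 37 °C. Mouse NIH 3T3 fibroblasts were seeded at 400 cells/well and dosed by 23 nL pin transfer.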
# Potency means the concentration at half of the fitted maximal effect.
row,SMILES,Potency
1,COCC(=O)NC1CCC12CCN(C(=O)Nc1ccccc1)CC2 (configuration not stated),inactive
2,C=CCNC(=O)N[C@H]1C[C@@H](C(=O)N[C@H](Cc2c[nH]c3ccccc23)C(N)=O)N(C(=O)C=C(C)C)C1,inactive
3,CCN1C(=O)COC[C@@H]1C(O)c1ccc(NC(=O)Cc2ccc(OC)cc2)cc1 (some centres not stated),inactive
4,CC(C)N1CC2(C1)C(=O)N(Cc1cccc(Cl)c1)C(=O)[C@@H]1C[C@@H](O)CN12,inactive
5,CCn1cc(C(=O)N2CC(COC)C3(CCNCC3)C2)cn1 (configuration not stated),inactive
6,CN1[C@@H](CCC(=O)N2CCOCC2)CNC(=O)[C@@H]2[C@H]1CCN2Cc1ccc(S(C)(=O)=O)cc1,inactive
7,Cc1ccc(F)cc1S(=O)(=O)N1CCC(OC2CCN(Cc3ccccc3)CC2)CC1,35.5 µM (active)
8,CNC(=O)[C@@H](c1ccccc1F)N1CCC[C@H]1C(=O)NCCOC,inactive
9,CC(=O)N1CCC(C(=O)NCC2CCN(c3cc(-c4ccc(C)cc4)[nH]n3)CC2)CC1,inactive
10,COCc1cc(=O)n(CC(=O)NCc2ccc(C)cc2)c(N2CCOCC2)n1,inactive
11,Cc1cc(C)cc(C(=O)NC2CCN(c3cnn(C)c(=O)c3)CC2)c1,39.8 µM (active)
12,COc1ccc(OCC2(C)COc3ccc(C(=O)Nc4cccnc4)cc3N2)cc1 (configuration not stated),44.7 µM (active)
13,Cn1ncc2c(C(=O)N3CCC(c4ccccc4)CC3)cc(-c3ccc(F)cc3)nc21,39.8 µM (active)
14,Cc1cccc(C)c1-c1nc(C(=O)N2CCN(c3ncccn3)CC2)n2ccccc12,39.8 µM (active)
15,Cn1cc(CN2CC[C@H](c3nnc(-c4cccnc4)o3)C2)c2ccccc21,inactive
16,COc1ccc(-c2cccc(C(=O)N3CCN(C(=O)c4ccc(Cl)nc4)CC3)c2)nn1,inactive
17,O=C(NCc1cccnc1)c1nc(-c2ccc(Cl)nc2)c2cnccn12,inactive
18,Cc1ccccc1CNC[C@H]1O[C@@H]2C[C@@H](CC(=O)NC(C)C)O[C@@H]2[C@@H]1O,inactive
19,O=C(Cc1ccc(F)cc1)NC1CCN(c2cc(-c3ccc(Cl)cc3)[nH]n2)CC1,inactive
20,CC(=O)NC1CC2(CCN(C(=O)Cc3c[nH]c4ccccc34)CC2)c2ccccc21 (configuration not stated),inactive
21,CC(C)c1ccccc1NC(=O)Cn1cccc1-c1nc(-c2ccccc2)no1,inactive

row,SMILES,Potency
1,O=C(c1ccsc1)N1CCCCCC1c1nnc(-c2ccccc2)o1 (configuration not stated),inactive
2,CN(C)C(=O)N1CCCC1C(=O)N1CCC(c2nc3ccncc3[nH]2)C1 (configuration not stated),inactive
3,O=C(O)[C@]12CCCN(Cc3ncc[nH]3)[C@@H]1CCN(Cc1ccncc1)C2,inactive
4,COCC(=O)N[C@H]1CO[C@H]2[C@@H]1OC[C@@H]2Nc1nccc(C(C)(C)C)n1,inactive
5,CCOC(=O)N1CCC(=O)N(Cc2ccccc2)Cc2cc(OC)ccc21,inactive
6,COc1ccccc1C(=O)N1CCC2(CC1)C(=O)Nc1ccccc12,inactive
7,O=C(CCn1cncn1)N1CCc2[nH]nc(-c3cccc4ccccc34)c2C1,inactive
8,CCOc1ccccc1C1NC(=O)N(CC(=O)Nc2c(C)cccc2Cl)C2=C1C(=O)OC2 (configuration not stated),inactive
9,Cc1nc(N2CCC(C(=O)NCc3ccc(C(C)C)cc3)CC2)cc(C(F)(F)F)n1,25.1 µM (active)
10,COc1ccc(C(=O)N2C[C@@H](CO)[C@H](c3ccncc3)C2)cc1F,inactive
11,CCCN1C(=O)Cc2ccccc2C1C(=O)NCc1cccc(OC)c1OC (configuration not stated),inactive
12,Cc1noc(C2CC3(CCN(C(=O)c4sc(C)nc4C)CC3)CN2C)n1 (configuration not stated),inactive
13,CN(CCc1ccccn1)[C@H]1[C@@H]2OC[C@@H](O2)[C@@H](NC(=O)Nc2ccc(F)cc2)[C@@H]1O,inactive
14,COc1ccc(C(=O)N2CCCN(C(=O)C3CC3)C(c3ccccc3)CC(=O)NCC2)cn1 (configuration not stated),inactive
15,COc1cccc([S+](=O)([O-])N2CCC3(CC2)C(=O)NN=C3c2ccncc2)c1,inactive
16,Cc1n[nH]c(C)c1CCC(=O)N1CCCC(c2ccc(C(=O)O)cc2)C1 (configuration not stated),inactive
17,COc1ccccc1Oc1ncccc1CNC(=O)c1ccc2n[nH]nc2c1,inactive
18,COc1cccc(CCC(=O)N2C[C@@H](Oc3ccccc3)C[C@@H]2C(=O)N2CCOCC2)c1,inactive
19,CC(CO)Nc1ncnc2c1CN(C1CCCNCC1)C(=O)CN2C (configuration not stated),inactive
20,Cc1ccccc1OCC(=O)N1CCC2(CC1)NC(=O)N(Cc1ccccc1)C2=O,inactive
21,O=C(NCc1cccnc1)C1CCC(=O)N1C1CCNCC1 (configuration not stated),inactive

row,SMILES,Potency
1,CCOc1cc(C)c(CN2C[C@@H](CN(C)C)C[C@H](CO)C2)cc1C(C)C,31.6 µM (active)
2,Cc1ccc(C(=O)N2CCC(c3n[nH]c(=O)n3Cc3ccc(F)cc3)CC2)cc1,inactive
3,CCNC(=O)O[C@@H]1CO[C@H]2[C@@H]1OC[C@@H]2NC(=S)Nc1cccc2ccccc12,79.4 µM (active)
4,COc1ccccc1N1CCN(C(=O)C2CCCN(C(=O)c3ccccc3)CCC(=O)NCC2)CC1 (configuration not stated),inactive
5,OC[C@@H]1O[C@H](CNC2CCOCC2)[C@H](N2CCCC2)[C@@H]1O,inactive
6,O=C(C1CCCCC1)N1CCCC(n2cc(-c3nc(-c4ccccc4)no3)nn2)C1 (configuration not stated),inactive
7,Cc1cc(C2CCCN2C(=O)c2ccc(F)c(F)c2)on1 (configuration not stated),inactive
8,O=C(O)C[C@@H]1CCN(C(=O)Nc2ccccc2)C[C@@H]1CC1=NCCc2cc(F)ccc21,inactive
9,COc1ccc(CC(=O)NC2CCN(Cc3ccc(-c4ccccc4OC)cc3)C2)cc1 (configuration not stated),31.6 µM (active)
10,COc1ccc(O[C@H]2COCCN(Cc3nccn3C)C2)cc1,inactive
11,O=C1Nc2ccc(-c3ccccc3F)cc2C(=O)N2CCN(C(=O)c3cccs3)C[C@H]12,inactive
12,Cc1cnc(CCNS(=O)(=O)Cc2ccccc2F)n1Cc1ccccc1,inactive
13,O=C(Nc1ccsc1)N[C@H]1C[C@H]2C(=O)NC[C@@H](CCC(=O)N3CCC(O)CC3)N2C1,inactive
14,O=C(NCC1CC1)c1ccc2nnc(CC3CC3)n2c1,inactive
15,O=C1CO[C@H]2CN(C3CCC3)C[C@H]2N1Cc1ccc(OC(F)(F)F)cc1,89.1 µM (active)
16,COc1ccc(OC2CCN(C(C)=O)CC2)c(C(=O)N(C)Cc2ccc3nccnc3c2)c1,inactive
17,CC1(CNc2ccccc2)COc2ccc(C(=O)NCc3cccc(F)c3)cc2N1 (configuration not stated),39.8 µM (active)
18,Cc1cc2nc3n(c(=O)c2n1CC(=O)Nc1cccc(C(F)(F)F)c1)CCCC3,inactive
19,O=C(NCc1ccc2c(c1)OCO2)c1noc(-c2ccc(F)cc2)n1,inactive
20,COc1ccc(CNC(=O)c2noc(-c3ccc(F)cc3)n2)cc1,inactive
